Laboratory results as given in PubChem BioAssay (NCI).
Compounds without any hit were thinned out: in the full panel of roughly 83,000, 20% have a hit.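 Treatment: one concentration, 48 hours, 96-well format. Scoring: percent growth, with anything below 10 considered active.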 Calls of active or inactive are those of the source. Where a SMILES comes first, the peptide text is derived from it. [ ]: non-standard residue; d: D form. ξ: configuration not given here. ξD = NC(CC(=O)O)C(=O)O

Key:
Assay in all cases: NCI-60 one-dose screen, 48 h (100 = growth as untreated, 0 = no growth, -100 = all killed)
DU-145 prostate = details: 10 µM unless noted
K-562 leukemia = details: 10 µM unless noted
MALME-3M melanoma = details: 10 µM unless noted
RXF 393 renal = details: 10 µM unless noted
SF-268 CNS = details: 10 µM unless noted
SF-295 CNS = details: 10 µM unless noted
SF-539 CNS = details: 10 µM unless noted
UACC-257 melanoma = details: 10 µM unless noted
M14 melanoma = details: 10 µM unless noted
HCT-15 colon = details: 10 µM unless noted
HT29 colon = details: 10 µM unless noted
SNB-75 CNS = details: 10 µM unless noted
U251 CNS = details: 10 µM unless noted
PC-3 prostate = details: 10 µM unless noted
SK-MEL-5 melanoma = details: 10 µM unless noted
UACC-62 melanoma = details: 10 µM unless noted
LOX IMVI melanoma = details: 10 µM
SK-MEL-28 melanoma = details: 10 µM unless noted
MDA-MB-231 breast = details: 10 µM unless noted
SNB-19 CNS = details: 10 µM unless noted

Measured: growth

CCOC(=O)C1=C(C(=O)c2ccccc2)C(c2cccc([N+](=O)[O-])c2)C(C(=O)c2ccccc2)=C(C(=O)OCC)N1
active: LOX IMVI melanoma -57.6%
inactive: DU-145 prostate 97% | K-562 leukemia 21.5% | MALME-3M melanoma 93.1% | RXF 393 renal 79.3% | SF-268 CNS 93.9% | SF-295 CNS 90.2% | SF-539 CNS 95.7% | UACC-257 melanoma 105% | M14 melanoma 89.9% | HCT-15 colon 66.4% | HT29 colon 94.3% | SNB-75 CNS 88.4% | U251 CNS 79.9% | PC-3 prostate 86% | SK-MEL-5 melanoma 95.9% | UACC-62 melanoma 70.2% | SK-MEL-28 melanoma 95.6%

OC(CSc1ccccc1)CN1CCN(c2ccc(Cl)cc2)CC1 (centres undefined)
inactive: DU-145 prostate 110% | K-562 leukemia 78.3% | MDA-MB-231 breast 94.7% | RXF 393 renal 95.7% | SF-268 CNS 103% | SF-295 CNS 94.3% | SF-539 CNS 96.8% | UACC-257 melanoma 101% | M14 melanoma 100% | HCT-15 colon 96.1% | HT29 colon 101% | SNB-75 CNS 91.3% | SNB-19 CNS 94.7% | U251 CNS 95.2% | PC-3 prostate 94.3% | SK-MEL-5 melanoma 89.2% | UACC-62 melanoma 82.2% | LOX IMVI melanoma 93% | SK-MEL-28 melanoma 110%

Cc1onc(-c2ccccc2)c1C(=O)N/N=C/c1cc(Cl)cc(Cl)c1O
active: SF-295 CNS -5.54% | SK-MEL-5 melanoma 9.32%
inactive: DU-145 prostate 44.6% | K-562 leukemia 29.4% | MDA-MB-231 breast 34.4% | RXF 393 renal 64.1% | SF-268 CNS 34.1% | SF-539 CNS 16.5% | UACC-257 melanoma 17.4% | M14 melanoma 14.3% | HCT-15 colon 25.6% | HT29 colon 42.2% | SNB-75 CNS 61.4% | SNB-19 CNS 43.8% | U251 CNS 25% | PC-3 prostate 46.2% | UACC-62 melanoma 10.9% | LOX IMVI melanoma 11.2% | SK-MEL-28 melanoma 51.3%

NCC(=O)NC(CC(=O)O)C(=O)O (centres undefined) (H-Gly-[ξD]-OH)
inactive: DU-145 prostate 105% | K-562 leukemia 106% | MALME-3M melanoma 98.1% | RXF 393 renal 109% | SF-268 CNS 107% | SF-295 CNS 101% | SF-539 CNS 99.3% | UACC-257 melanoma 96.5% | HCT-15 colon 105% | HT29 colon 98.2% | SNB-75 CNS 98.6% | U251 CNS 103% | PC-3 prostate 86.7% | SK-MEL-5 melanoma 101% | UACC-62 melanoma 91.4% | LOX IMVI melanoma 103% | SK-MEL-28 melanoma 104%

CCCCCCCCC(=O)OCCCC(CCC(CCC1CCCO1)OC(=O)CCCCCCCC)OC(=O)CCCCCCCC (centres undefined)
inactive: DU-145 prostate 106% | K-562 leukemia 115% | MALME-3M melanoma 109% | RXF 393 renal 107% | SF-268 CNS 95.7% | SF-295 CNS 94.4% | SF-539 CNS 97.3% | UACC-257 melanoma 99.9% | M14 melanoma 111% | HCT-15 colon 103% | HT29 colon 93% | SNB-75 CNS 93.8% | U251 CNS 106% | PC-3 prostate 85.1% | SK-MEL-5 melanoma 102% | UACC-62 melanoma 88.2% | LOX IMVI melanoma 98.6% | SK-MEL-28 melanoma 102%

Nc1nc2ncc(CNc3ccc(C(=O)NC(CCC(=O)NC(CCC(=O)NC(CCC(=O)NC(CCC(=O)NC(CCC(=O)O)C(=O)O)C(=O)O)C(=O)O)C(=O)O)C(=O)O)cc3)nc2c(=O)[nH]1 (centres undefined)
inactive: DU-145 prostate 108% | K-562 leukemia 97.4% | MALME-3M melanoma 90.3% | RXF 393 renal 112% | SF-268 CNS 105% | SF-295 CNS 106% | SF-539 CNS 99.8% | UACC-257 melanoma 105% | HCT-15 colon 103% | HT29 colon 107% | SNB-75 CNS 107% | U251 CNS 110% | PC-3 prostate 100% | SK-MEL-5 melanoma 94.7% | UACC-62 melanoma 94.5% | LOX IMVI melanoma 100% | SK-MEL-28 melanoma 110%

COc1cc(NC(=O)C2=C(C)NC(C)=C(C(=O)Nc3cc(OC)c(Cl)cc3OC)C2c2cccc([N+](=O)[O-])c2)c(OC)cc1Cl
inactive: DU-145 prostate 58.4% | K-562 leukemia 33.4% | MALME-3M melanoma 37.5% | RXF 393 renal 36.7% | SF-268 CNS 39.3% | SF-295 CNS 26.3% | SF-539 CNS 31.8% | UACC-257 melanoma 46.9% | M14 melanoma 20.1% | HCT-15 colon 14.3% | HT29 colon 40.6% | SNB-75 CNS 45.3% | U251 CNS 31.6% | PC-3 prostate 16.8% | UACC-62 melanoma 27.6% | LOX IMVI melanoma 22.8% | SK-MEL-28 melanoma 24.4%
active: SK-MEL-5 melanoma -5.53%

NNc1ccc(Cl)cc1Cl
inactive: DU-145 prostate 108% | K-562 leukemia 13.4% | MALME-3M melanoma 104% | RXF 393 renal 102% | SF-268 CNS 71.7% | SF-295 CNS 76.6% | SF-539 CNS 94.5% | M14 melanoma 67.6% | HCT-15 colon 79.8% | HT29 colon 94.2% | SNB-75 CNS 80.7% | SNB-19 CNS 92.5% | U251 CNS 76.4% | PC-3 prostate 60.4% | SK-MEL-5 melanoma 86.1% | UACC-62 melanoma 37.2% | LOX IMVI melanoma 67.5% | SK-MEL-28 melanoma 120%
